From PubChem BioAssay AID1379 (National Center for Advancing Translational Sciences (NCATS), 2008) come the findings set out here.

The structures appear in SMILES notation. About 560 (0.28%) of roughly 200,000 compounds were called active. A call without a number means that no potency is given here. Many of the other results were omitted from the sample, so actives are more common in it than they were. A number with no mark means an inactive call. Calls come from the whole dose curve; as a rule, active = well fitted inhibition curve with a large enough effect; inconclusive = small, poorly fitted or top-dose-only effect; inactive = flat fitted curve, though single readings scatter.
Potency is the fitted concentration of half-maximal effect.

The experiment deals with Luciferin 4-monooxygenase (Photuris pensylvanica) (UniProt Q27757). Nature of the experiment: Counterscreen for Luciferase (Kinase-Glo TM) Inhibition. Note: nearly all actives have a fitted effect of over 60% in size. The following applies: ATP luminescence, 8 min; series mostly up to 38.3 µM. The protocol:
NCGC Assay Overview: NIH Molecular Libraries Screening Centers Network [MLSCN] NIH Chemical Genomics Center [NCGC] MLSCN Grant: None Luciferase (Kinase-Glo, Promega Corporation) was assayed for its ability to generate light using ATP and luciferin as substrates. The ATP concentration in the assay (10 uM) was within the linear range of enzyme activity for the assay conditions used.
NCGC Assay Protocol Summary: Four uL of substrate mix (final concentration, 50 mM imidazole pH 7.2, 50 mM KCl, 7 mM MgCl2, 10 uM ATP, 0.01% Tween 20, 0.05% BSA) was dispensed into white 1536 well plates. Twenty-three nL of compound was delivered by a pin tool and 2 uL of luciferase detection mix (Kinase-Glo, Promega)) was added. Following 8-minute incubation at ambient temperature, luminescence was measured by a ViewLux (Perkin Elmer) at 5 seconds exposure/plate.
(In general: Counterscreens check selectivity or assay interference.)
With `CCN1C(=O)N[C@@H](CCc2ccccc2)C(C(=O)OC)=C1C`, the activity change, negative = inhibition was 0.314% [at 7.66 µM]. Take `COC(=O)C(C(=O)OC)C1c2ccccc2C=C(C2CC2)N1C(=O)OC` (stereo not drawn): the activity change, negative = inhibition entry was “inactive”. The same measure, in the same setting: then `CCCCC/C=C\C/C=C\CCCCCCCCCC(N)=O`, with “inactive”; and `O=C1OCCN1C(=O)[C@H]1[C@H](c2ccc(Cl)cc2)C(c2cccc(Cl)c2)=NN1c1ccc(Br)cc1`, with 2.51% [at 39.9 µM]. Still for that read-out and setting: as for `O=C(Cc1cccs1)Nc1nnc(C2CC2)s1`, the entry is “inactive”; as for `CCN1C(=O)N[C@@H](c2ccccc2)[C@H](C(C)=O)[C@H]1C`, -7.74% [at 7.66 µM]. On to `COc1ccc(C(=O)Nc2ccccc2C(=O)N/N=C/c2ccccc2OC)cc1`, for which the Potency is 6.31 µM (active). `COc1cc(OC)c2c(-c3cccc(-c4cccc(N)c4)c3)cc(=O)oc2c1`: the activity change, negative = inhibition is -2.14% [at 39.9 µM]. In the case of `CC1=C(/C=C/C(C)=C/C=C/C(C)=C/C=C/C=C(C)/C=C/C=C(C)/C=C/C(=O)[C@]2(C)C[C@@H](O)CC2(C)C)C(C)(C)C[C@H](O)C1`, the activity change, negative = inhibition entry was “inactive”. Still for that read-out and setting: as for `COC(=O)CCCC1=CC2=CC(=O)C(C)(OC(=O)c3cccs3)C(=O)C2=CN1CC(C)C` (stereo not drawn), the figure is -3.18% [at 7.66 µM].

With `COc1ccc(C(=O)Nc2ccccc2C(=O)N/N=C/c2ccc(O)c(OC)c2)cc1`, the Potency is 1 µM (active). As for `CC(Nc1oc(-c2ccccc2)nc1-c1ccccc1)c1ccccc1` (stereo not drawn), the activity change, negative = inhibition result is “inactive”. `COC(=O)C1=C(C(=O)OC)[C@@H]2N(Cc3ccccc3)c3ccccc3[C@@]23C[C@@H](C(=O)OC)N(S(=O)(=O)c2ccc(C(F)(F)F)cc2)C3=N1`: the activity change, negative = inhibition was -5.51% [at 7.66 µM]. On the same count and under the same terms, as for `Cc1ccsc1C(=O)OCC(=O)c1cc2ccccc2o1`, the entry is “inactive”; as for `COc1ccc(C(=O)NC(=S)Nc2ccc(N3CCCC3)cc2)cc1OC`, “inactive”; as for `O=C(C[n+]1ccccc1)N/N=C/c1ccc(O)cc1`, “inactive”. As to `CCCCC/C=C\C/C=C\CCCCCCCCCC(=O)O`, the activity change, negative = inhibition result was “inactive”.

For the compound `COc1cccc(OC)c1C(=O)Nc1ccc(N2CCCCC2)cc1`, the activity change, negative = inhibition entry was “inactive”. As for `CC(C)C1=CC2=CC[C@H]3[C@](C)(C(=O)O)CCC[C@]3(C)C2CC1` (stereo partly drawn), the activity change, negative = inhibition entry is “inactive”. Still for that read-out and setting: as for `CN1c2ccccc2-c2nc3ccccc3n2C1c1ccco1` (stereo not drawn), the entry is “inactive”; as for `CCCCC/C=C\C/C=C\C/C=C\CCCCC(=O)NCC(=O)O`, “inactive”; as for `C=CC1(C)CC(=O)C2(O)C(C)(O1)C(OC(C)=O)C(O)C1C(C)(C)CCC(O)C12C` (stereo not drawn), “inactive”.

Regarding `CCCCCCCC1=Cc2ccc(F)cc2C(C(C(=O)OC)C(=O)OC)N1C(=O)OC` (stereo not drawn), the activity change, negative = inhibition result was “inactive”.

For `Cc1nn2c3ccccc3nc2n(C)c1=O`, the activity change, negative = inhibition result is “inactive”. Regarding `Cc1cc(C(=O)N/N=C/c2ccc(N3CCOCC3)cc2)c(C)o1`, the Potency is 11.2 µM (active). For the compound `C=CCOC(=O)NC(c1ccc(F)c(F)c1)C(C(=O)COC)C(=O)OC` (stereo not drawn), the activity change, negative = inhibition result was “inactive”. In the case of `CCCCC/C=C\C/C=C\C/C=C\CCCCCCC(N)=O`, the activity change, negative = inhibition entry was “inactive”. For `O=C1/C(=C/c2cccs2)CCc2ccccc21`, the Potency was 11.2 µM (active). As for `C=CCC1CCC(=O)N2CCCC12` (stereo not drawn), the activity change, negative = inhibition was 1.99% [at 39.9 µM]. Still for that read-out and setting: then `Cc1cc(C(=O)Cn2cnc3cc([N+](=O)[O-])ccc3c2=O)c(C)n1CC1CCCO1` (stereo not drawn), with “inactive”. On the same count and under the same terms, then `CC(C)C[C@H](NC(=O)[C@H](O)[C@H](N)Cc1ccccc1)C(=O)O`, with “inactive”; and `CCOC(=O)C1=C(C)c2ccccc2OC1(C)C(=O)OCC` (stereo not drawn), with “inactive”.

As to `COc1cccc([C@@H]2Oc3ccc(Br)cc3C(=O)[C@H]2OC(=O)NCCc2ccc(OC)c(OC)c2)c1`, the activity change, negative = inhibition result was “inactive”. On the same count and under the same terms, as for `CC(=O)[C@H](C(c1ccccc1)N1CCOCC1)N1CCOCC1` (stereo partly drawn), the figure is -6.68% [at 7.66 µM]. On to `Cc1occc1C(=O)Nc1nnc(C2CCCCC2)s1`, for which the activity change, negative = inhibition result is “inactive”. For the compound `S=C(NCCCc1cnc[nH]1)NCCCN(Cc1ccc(Cl)c(Cl)c1)c1ccc(Br)cn1`, the activity change, negative = inhibition is 2.07% [at 39.9 µM]. Regarding `C[C@@H]1C(c2ccc(F)cc2)=NN(c2ccc(Br)cc2)[C@H]1C(=O)N1CCOC1=O`, the activity change, negative = inhibition result was “inactive”.

Regarding `O=C(O)C[C@@H]1NC(=O)[C@H](Cc2ccccc2)NC1=O`, the activity change, negative = inhibition entry is “inactive”. Take `C=CCn1c(C)cc(C2=NNC(=NCC)SC2)c1C`: the Potency is 7.94 µM (active). For `O=C1CCC[C@@H]2CC(N3CCCCC3)C[C@@H]3CCN1[C@H]23` (stereo partly drawn), the activity change, negative = inhibition was 3.14% [at 39.9 µM]. Turning to `O=C(Oc1ccc(-c2nc(-c3ccccn3)no2)cc1)c1ccccc1`, the Potency is 4.47 µM (active). For the compound `COc1ccc(CCn2c(-c3ccco3)nc3nc4ccccc4nc32)cc1OC`, the activity change, negative = inhibition entry was “inactive”.

In the case of `C=C(C)C(=O)c1ccc(F)cc1`, the activity change, negative = inhibition result was “inactive”. For `Cc1cn(C2OC[C@@H](O)[C@@H]2CO)c(=O)[nH]c1=O` (stereo partly drawn), the activity change, negative = inhibition result was “inactive”.

Take `COC(=O)C(C(=O)OC)[C@@H](NC=O)c1ccccc1`: the activity change, negative = inhibition entry is “inactive”. On the same count and under the same terms, then `COc1cc(OC)c2c(c1)OC(=O)CC2c1cc(OC)c(OC)c(OC)c1` (stereo not drawn), with “inactive”. Still for that read-out and setting: then `COc1ccc(C2CC(=O)Oc3ccc(C(C)(C)C)cc32)cc1` (stereo not drawn), with “inactive”. As to `CC/C=C\C/C=C\C/C=C\C/C=C\C/C=C\C/C=C\CCC(=O)NCCc1ccc(O)c(O)c1`, the activity change, negative = inhibition entry is “inactive”. Same read-out and setting: then `COC(=O)N/N=C/c1ccc(/C=N/NC(=O)OC)cc1`, with “inactive”; and `COC(=O)CCCC1=CC2=CC(=O)C(C)(OC(=O)c3cccs3)C(=O)C2=CN1CC1CC1` (stereo not drawn), with -3.89% [at 7.66 µM]. On the same count and under the same terms, as for `COC(=O)C1(C(C)=O)CC2=CC[C@H]3C(=O)N(c4ccccc4)C(=O)[C@H]3[C@@H]2Cc2ccccc2[C@@H]1C[N+](=O)[O-]` (stereo partly drawn), the entry is “inactive”; as for `CCOC(=O)C1=C(C(=O)OCC)C(C(=O)OCC)N(S(=O)(=O)C(F)(F)F)c2ccccc21` (stereo not drawn), “inactive”.

For `COc1ccc(-c2c(C)cc3oc(=O)cc(-c4ccccc4)c3c2C)cc1F`, the activity change, negative = inhibition entry is “inactive”.
